High-throughput results (PubChem)
CYP2C9 act = human CYP2C9 activators, primary screen, biochemical, luminescence; Cytochrome P450 2C9 (Homo sapiens), P11712; recombinant CYP2C9, luciferin-H conversion; active compounds read high; factor 1 = untreated enzyme, 0 = blocked; activation factor at 5 µM; actives 1.4% (n = 96,000); AID 1024, 2008;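 active = activation factor of 2 or more for CYP2C9 at a 5 µM dose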;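 also: 0 = sulfaphenazole-blocked wells and 1 = vehicle-only wells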
CYP2C19 inh = blockers of cytochrome P450 2C19 activity – biochemical, luminescence, ADME assay, primary screen; CYP2C19 Supersomes, luciferin-H EGE luminescence, 30 min; inhibition, % at 5 µM; P33261; actives 21% (n = 96,000);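 active = CYP2C19 inhibition above a set limit at 5 µM in the primary screen, cut at about 50% in these data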;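 also: plate controls were negative control wells for no effect and 2.5 mM tranylcypromine positive control for full effect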
CYP2C19 act = human CYP2C19 activators, primary screen, biochemical, luminescence; 96,000 tested, under 10 active; activation factor at 5 µM; recombinant CYP2C19, luciferin-H EGE luminescence; active compounds read high; 0 = fully inhibited enzyme, 1 = untreated enzyme; Cytochrome P450 2C19 (Homo sapiens), P33261;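 active = activation factor of at least 2 at 5 µM in the primary screen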;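 also: 0 = wells with 2.5 mM tranylcypromine and 1 = vehicle-only wells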
PLK1 kinase inh = human PLK1 kinase inhibitors, primary screen, biochemical, TR-FRET; Serine/threonine-protein kinase PLK1 (Homo sapiens), P53350; recombinant PLK1 kinase, TR-FRET peptide phosphorylation; inhibition, % at 10 µM; actives 0.53% (n = 97,000); AID 619, 2007;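 active = inhibition of 50% or more in the single-concentration screen; inactive = inhibition below 50%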;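 also: 0% = DMSO max control and 100% = H-89 dihydrochloride min control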
Target sequence (P53350 whole entry, looked up): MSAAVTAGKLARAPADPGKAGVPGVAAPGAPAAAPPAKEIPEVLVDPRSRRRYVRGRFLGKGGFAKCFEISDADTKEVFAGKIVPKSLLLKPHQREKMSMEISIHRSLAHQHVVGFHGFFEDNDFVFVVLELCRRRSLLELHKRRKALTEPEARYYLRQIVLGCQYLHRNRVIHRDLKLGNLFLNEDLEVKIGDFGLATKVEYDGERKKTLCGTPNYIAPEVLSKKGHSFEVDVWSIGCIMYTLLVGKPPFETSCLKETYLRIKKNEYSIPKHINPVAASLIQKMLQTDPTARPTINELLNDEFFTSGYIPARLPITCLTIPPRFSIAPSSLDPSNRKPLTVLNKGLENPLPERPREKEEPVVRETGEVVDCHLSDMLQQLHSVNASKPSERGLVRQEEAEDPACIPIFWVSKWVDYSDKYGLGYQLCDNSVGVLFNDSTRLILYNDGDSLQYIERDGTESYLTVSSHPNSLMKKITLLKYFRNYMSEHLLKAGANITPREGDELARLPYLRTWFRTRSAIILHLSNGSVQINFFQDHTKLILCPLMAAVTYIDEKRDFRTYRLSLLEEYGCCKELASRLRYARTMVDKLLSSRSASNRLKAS
PLK1 PBD inh = Plk1 polo box domain binding inhibitors, primary screen, biochemical, fluorescence polarization; Plk1 PBD phosphopeptide binding; AID 693, 2007; inhibition, %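 (tested at about 20 µM)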; actives 0.13% (n = 97,000); Serine/threonine-protein kinase PLK1 (Homo sapiens), P53350; in the data active = inhibition above about 34%, passing the limit was not always enough
CYP2C9 inhib = blockers of cytochrome P450 2C9 activity – biochemical, luminescence, ADME assay, primary screen; AID 777, 2007; inhibition, % at 5 µM; actives 20% (n = 96,000); P11712; CYP2C9 Supersomes, luciferin-H conversion;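 active = blocking of liver enzyme CYP2C9 beyond about 50% at 5 µM, limit read from the data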
* marks the source's active call; other numbers are inactive results. An excerpt weighted towards active compounds, which were near 28% of everything screened.

What do the screens show for `Clc1ccc(N2CCN(c3ncnc4c3oc3ccccc34)CC2)cc1`?
CYP2C9 act: 0.9; CYP2C19 inh: 29; CYP2C19 act: 0.7; CYP2C9 inhib: 9

What do the screens show for `Clc1cccc(CSC2=NCCCN2)c1`?
PLK1 kinase inh: -7; PLK1 PBD inh: 1

Results for COC(=O)NCc1ccc(S(=O)(=O)N2CCOCC2)cc1 ?
CYP2C9 act: 1; CYP2C19 inh: -7; CYP2C19 act: 1.1; PLK1 kinase inh: -13; PLK1 PBD inh: 2; CYP2C9 inhib: 3

How did O=C(c1cccc(Cl)c1)N1CCCC(c2ccc(Cl)cc2)=N1 do in these assays?
CYP2C9 act: 0.5; CYP2C19 inh: 62*; CYP2C19 act: 0.4; PLK1 kinase inh: 1; PLK1 PBD inh: -21; CYP2C9 inhib: 48

How did CCOC(=O)c1c(C)[nH]c2cc(Br)c(O)cc12 do in these assays?
CYP2C9 act: 0.3; CYP2C19 inh: 68*; CYP2C19 act: 0.3; CYP2C9 inhib: 68*

How did O=S(=O)(c1ccc(S(=O)(=O)N(Cc2cccs2)CC2CCCO2)cc1)N1CCCCC1 (stereo not given) do in these assays?
CYP2C9 act: 0.2; CYP2C19 inh: 73*; CYP2C19 act: 0.3; PLK1 kinase inh: 2; PLK1 PBD inh: 3; CYP2C9 inhib: 83*

What do the screens show for `Cn1c(CNC(=O)c2ccc(F)cc2)nc2ccccc21`?
CYP2C9 act: 1.4; CYP2C19 inh: 72*; CYP2C19 act: 0.3; CYP2C9 inhib: -38

What do the screens show for `CCN1CCN(c2ccc(NC(=O)c3cccc4ncccc34)cc2)CC1`?
CYP2C9 act: 1; CYP2C19 inh: 7; CYP2C19 act: 0.9; PLK1 kinase inh: -6; PLK1 PBD inh: -2; CYP2C9 inhib: 3

How did c1ccc(-c2nc(N3CCN(c4ccccc4)CC3)nc(-n3ccnc3)n2)cc1 do in these assays?
CYP2C9 act: 0.3; CYP2C19 inh: 52*; CYP2C19 act: 0.5; PLK1 kinase inh: -4; PLK1 PBD inh: -15; CYP2C9 inhib: 66*

What do the screens show for `Cc1nn(C)c(C)c1S(=O)(=O)N1CCC(C(=O)NCC2COc3ccccc3O2)CC1` (stereo not given)?
CYP2C9 act: 1.6; CYP2C19 inh: 12; CYP2C19 act: 0.9; PLK1 kinase inh: -7; PLK1 PBD inh: -30; CYP2C9 inhib: -58

How did CCOC(=O)N1CCN(C(=O)COc2ccc(S(=O)(=O)NC(C)C)cc2)CC1 do in these assays?
CYP2C9 act: 0.8; CYP2C19 inh: -10; CYP2C19 act: 1.1; CYP2C9 inhib: 18

Results for COc1ccccc1NC(=O)CCc1nc(-c2cccs2)no1 ?
CYP2C9 act: 0.8; CYP2C19 inh: 85*; CYP2C19 act: 0.2; PLK1 kinase inh: -36; PLK1 PBD inh: 7; CYP2C9 inhib: 24

How did CCOC(=O)C1CCN(C(=O)c2ccc(Br)o2)CC1 do in these assays?
CYP2C9 act: 0.3; CYP2C19 inh: 82*; CYP2C19 act: 0.2; PLK1 kinase inh: -11; PLK1 PBD inh: -11; CYP2C9 inhib: 70*

How did Cc1cc2c(cc1C)CSC(c1ccccc1OC(=O)C(C)C)SC2 do in these assays?
CYP2C9 act: 1; CYP2C19 inh: -1; CYP2C19 act: 1; PLK1 kinase inh: -14; PLK1 PBD inh: -11; CYP2C9 inhib: 5

How did CCOc1ccc(N(CC(=O)Nc2ccccc2C)S(=O)(=O)c2c(C)noc2C)cc1 do in these assays?
CYP2C9 act: 0.5; CYP2C19 inh: 87*; CYP2C19 act: 0.1; PLK1 kinase inh: -16; PLK1 PBD inh: -6; CYP2C9 inhib: 48

What do the screens show for `N#CCC(CNc1ncc(C(F)(F)F)cc1Cl)OC(=O)c1ccc(Cl)cc1` (stereo not given)?
CYP2C9 act: 1.1; CYP2C19 inh: 84*; CYP2C19 act: 0.2; PLK1 kinase inh: -17; PLK1 PBD inh: -18; CYP2C9 inhib: -9

How did CN(C)c1ccc(Nc2nc(-c3cccnc3)cs2)cc1 do in these assays?
CYP2C9 act: 0.5; CYP2C19 inh: 81*; CYP2C19 act: 0.2; PLK1 kinase inh: -12; PLK1 PBD inh: -8; CYP2C9 inhib: 46
